Test [1] in a line: antimalarial activity against Dd2 strain (AID 2302;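 active = growth inhibition above 50% at the single 2 µM test dose, taken to imply half-maximal potency below 2 µM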;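 note: 0% = DMSO untreated growth and 100% = chloroquine plus artemisinin killed control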). The conditions noted are these: P. falciparum Dd2 in RBCs, LDH growth readout, 72 h; at 2 µM; hits give high values.
The nature of test [2]: HepG2 cytotoxicity, primary screen, cytotoxicity control for P. falciparum antimalarial project, cell-based, ATP luminescence (AID 2303;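 active = inhibition above 50%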;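 note: 0% = DMSO wells and 100% = digitonin-killed cells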). The note with it: HepG2 viability, 24-48 h, at 10 µM, hits give high values.
Test [3] deals with L-lactate dehydrogenase (Plasmodium falciparum (isolate CDC / Honduras)) (UniProt Q27743). Kind of test: PfLDH activity inhibition – cell lysate, 3D7 strain, counter-screen for P. falciparum growth inhibition project (AID 2304).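 Note: 0% = vehicle and 100% = reference inhibitor.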 The conditions noted are these: P. falciparum 3D7 crude extract, LDH APAD/NBT absorbance; at 2 µM; hits give high values. For orientation: Counterscreens check selectivity or assay interference.
L-lactate dehydrogenase (Plasmodium falciparum (isolate CDC / Honduras)), sequence (Q27743 whole entry, looked up): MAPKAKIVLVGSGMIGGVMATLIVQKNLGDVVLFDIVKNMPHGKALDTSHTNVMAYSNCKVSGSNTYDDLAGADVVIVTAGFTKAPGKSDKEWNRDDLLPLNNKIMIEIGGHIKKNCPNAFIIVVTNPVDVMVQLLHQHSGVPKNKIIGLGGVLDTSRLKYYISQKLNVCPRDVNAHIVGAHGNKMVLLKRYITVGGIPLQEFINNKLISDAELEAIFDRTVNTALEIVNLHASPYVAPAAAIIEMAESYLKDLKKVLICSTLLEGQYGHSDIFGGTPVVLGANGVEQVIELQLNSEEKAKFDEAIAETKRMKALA

Test [4] can be described thus: inhibition of 3D7 malaria parasite growth – strain 3D7 (AID 2306).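 Note: 0% = DMSO wells and 100% = chloroquine plus artemisinin control wells.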 The note with it: P. falciparum 3D7 erythrocytic growth, LDH absorbance, 72 h; at 2 µM; hits give high values.
Test [5] addresses Calcium-dependent protein kinase 1 (Plasmodium falciparum (isolate 3D7)) (UniProt P62344). The test can be described thus: PfCDPK1 kinase inhibitors, biochemical, TCAMS library (AID 1159585; cut-off not given, nearly all actives have IC50 up to about 0.98 µM;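 note: inhibitors leave more ATP so luminescence rises with inhibition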). The note with it: recombinant PfCDPK1, Kinase-Glo ATP depletion luminescence. Background: Kinase-Glo reads ATP consumption through a luciferase reaction.
The target in test [6] is Plasmodium falciparum protein kinase 6 (PK6, PF3D7_1337100) (UniProt Q8IDW1). Kind of test: PfPK6 kinase inhibitors, biochemical, TCAMS library (AID 1159586). The note with it: recombinant PfPK6, Kinase-Glo ATP depletion luminescence.
Plasmodium falciparum protein kinase 6 (PK6, PF3D7_1337100), sequence (Q8IDW1 1-305): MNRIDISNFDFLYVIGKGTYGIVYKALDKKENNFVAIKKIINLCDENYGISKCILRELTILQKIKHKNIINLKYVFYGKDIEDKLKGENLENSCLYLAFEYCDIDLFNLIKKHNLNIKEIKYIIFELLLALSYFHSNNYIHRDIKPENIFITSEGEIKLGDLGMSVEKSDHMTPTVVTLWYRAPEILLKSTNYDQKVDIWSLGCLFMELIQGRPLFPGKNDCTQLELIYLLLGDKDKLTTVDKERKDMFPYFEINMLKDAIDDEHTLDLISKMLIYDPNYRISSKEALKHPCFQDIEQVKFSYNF
In test [7] the target is Protein kinase 7 (PK7), Plasmodium falciparum 3D7 (PF3D7_0213400) (UniProt Q7YTF7). Kind of test: inhibition of Plasmodium PK7 catalytic activity – biochemical, TCAMS antimalarial set, Kinase-Glo luminescence (AID 1159587). The conditions noted are these: recombinant PfPK7, Kinase-Glo ATP depletion luminescence.
Protein kinase 7 (PK7), Plasmodium falciparum 3D7 (PF3D7_0213400), sequence (Q7YTF7 1-343): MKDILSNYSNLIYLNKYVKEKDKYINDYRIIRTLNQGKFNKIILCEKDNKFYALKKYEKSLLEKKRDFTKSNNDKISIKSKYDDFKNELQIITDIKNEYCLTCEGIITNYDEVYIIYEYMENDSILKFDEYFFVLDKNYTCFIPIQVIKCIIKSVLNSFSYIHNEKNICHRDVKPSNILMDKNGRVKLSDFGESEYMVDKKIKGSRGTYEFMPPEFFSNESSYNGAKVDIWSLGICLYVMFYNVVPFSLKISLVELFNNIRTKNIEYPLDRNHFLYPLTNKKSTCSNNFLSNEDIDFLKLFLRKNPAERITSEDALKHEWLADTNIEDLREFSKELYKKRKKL
In test [8] the target is Calcium-dependent protein kinase 4 (Plasmodium falciparum (isolate 3D7)) (UniProt Q8IBS5). The test can be described thus: PfCDPK4 kinase inhibitors, biochemical, TCAMS library (AID 1159588; cut-off not given, nearly all actives have IC50 up to about 0.91 µM). The note with it: recombinant PfCDPK4, Kinase-Glo ATP depletion luminescence.
Calcium-dependent protein kinase 4 (Plasmodium falciparum (isolate 3D7)), sequence (Q8IBS5 whole entry, looked up): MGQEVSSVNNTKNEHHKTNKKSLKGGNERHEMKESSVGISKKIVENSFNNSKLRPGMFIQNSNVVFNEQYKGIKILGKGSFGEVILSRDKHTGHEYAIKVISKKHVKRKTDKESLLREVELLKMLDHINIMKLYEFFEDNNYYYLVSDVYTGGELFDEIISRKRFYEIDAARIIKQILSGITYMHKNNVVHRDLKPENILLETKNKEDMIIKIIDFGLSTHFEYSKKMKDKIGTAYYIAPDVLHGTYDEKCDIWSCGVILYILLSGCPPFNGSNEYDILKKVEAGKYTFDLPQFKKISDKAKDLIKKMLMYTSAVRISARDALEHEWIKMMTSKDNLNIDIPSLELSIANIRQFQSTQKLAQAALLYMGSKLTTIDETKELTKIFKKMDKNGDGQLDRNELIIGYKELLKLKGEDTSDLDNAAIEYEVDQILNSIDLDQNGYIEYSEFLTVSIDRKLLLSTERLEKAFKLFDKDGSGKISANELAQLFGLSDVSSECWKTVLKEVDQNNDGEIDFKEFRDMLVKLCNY

Values without a mark were called inactive. For some of these results: Potency and affinity values are given separately. Activity calls are given as the source filed them. Unless noted, the rule behind the calls is not given here.

Calcium-dependent protein kinase 1 (Plasmodium falciparum (isolate 3D7)), sequence (P62344 whole entry, looked up): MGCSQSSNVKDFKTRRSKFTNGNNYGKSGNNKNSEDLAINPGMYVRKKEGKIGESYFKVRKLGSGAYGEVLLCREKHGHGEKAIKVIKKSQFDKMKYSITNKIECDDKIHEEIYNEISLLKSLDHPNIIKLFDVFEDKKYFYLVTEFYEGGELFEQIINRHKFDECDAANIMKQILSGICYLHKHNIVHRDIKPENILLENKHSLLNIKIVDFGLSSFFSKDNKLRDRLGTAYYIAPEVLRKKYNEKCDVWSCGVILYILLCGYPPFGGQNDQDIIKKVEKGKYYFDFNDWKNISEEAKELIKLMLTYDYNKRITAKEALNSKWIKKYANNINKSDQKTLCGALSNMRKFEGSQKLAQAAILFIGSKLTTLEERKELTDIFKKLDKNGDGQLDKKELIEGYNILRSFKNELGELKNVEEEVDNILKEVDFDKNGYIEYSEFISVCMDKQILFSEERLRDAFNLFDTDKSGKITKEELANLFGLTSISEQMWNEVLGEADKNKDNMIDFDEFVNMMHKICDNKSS

As a reminder, the inhibition is the change of the read-out against control, counted positive when it falls. Regarding `CC(C)CC(C)NC(=O)C1Cc2c([nH]c3ccc(F)cc23)C2(CCN(Cc3ccccc3)CC2)N1` (stereo not given), the growth inhibition is 49% in test [1] and 97% (active) in test [4]. Moreover, the inhibition in test [2] is 18%; in test [3], 7%. The outcome in test [5], in test [6], in test [7] and in test [8] was inactive.
Take `Cc1ccc2nc(C)cc(Nc3ccccc3O)c2c1`: the figures for the growth inhibition in test [1] and in test [4] were 6% and 96% (active), respectively. Further, the inhibition in test [2] was 0%; in test [3], -3%. For the same compound, the outcome in test [5], in test [6], in test [7] and in test [8] was inactive.
In the case of `O=C(NCc1cccc(C(F)(F)F)c1)C1CCCN(C(=O)c2ccc(O)c(-c3ccc(Cl)c(Cl)c3)c2)C1` (stereo not given), the growth inhibition in test [1] was 32%; in test [4], 94% (active). Also, the inhibition in test [2] was 1%; in test [3] it was 6%. In addition, the result in test [5], in test [6], in test [7] and in test [8] was inactive.
On to `Cc1cn(CC(=O)Nc2cccc(-c3cccc(-c4nc5c(C)cccc5[nH]4)c3)c2)c(=O)[nH]c1=O`, for which the growth inhibition in test [1] and in test [4] was 100% (active) each time. For the same compound, the inhibition in test [2] is 2%; in test [3], 5%. In addition, the outcome in test [5], in test [6], in test [7] and in test [8] was inactive.
As for `Cc1cccc2nc(C(=O)Nc3nc(CN4CCC(C)CC4)cs3)cn12`, the results for the growth inhibition in test [1] and in test [4] were 80% (active) and 94% (active), respectively. For the same compound, the inhibition was -27% in test [2] and 0% in test [3]. Also, the result in test [5], in test [6], in test [7] and in test [8] was inactive.
As for `CN(C)CC(=O)Nc1ccc(-c2ccc3ccnc(N)c3c2)cc1`, the growth inhibition in test [1] was 99% (active); in test [4], 101% (active). For the same compound, the inhibition was 69% (active) in test [2] and 2% in test [3]. In addition, the outcome in test [5], in test [6], in test [7] and in test [8] was inactive.
As for `O=C(Nc1ccc(C(F)(F)F)cc1)c1ccc(S(=O)(=O)NCC2CCCN(CC3CCCCC3)C2)cc1` (stereo not given), the growth inhibition in test [1] is -6%; in test [4], 93% (active). In addition, the values for the inhibition in test [2] and in test [3] were 44% and -7%, respectively. Besides, the result in test [5], in test [6], in test [7] and in test [8] was inactive.
In the case of `CCN(CC)CCN(Cc1ccc(-c2ccc(C(F)(F)F)cc2)cc1)C(=O)Cn1c(CCc2cc(F)c(F)cc2F)nc(=O)c2ccccc21`, the growth inhibition in test [1] is 50% (active); in test [4] it was 99% (active). In addition, the results for the inhibition in test [2] and in test [3] were 39% and -4%, respectively. The result in test [5], in test [6], in test [7] and in test [8] was inactive.
Consider `COc1ccc2ncc(F)c(CCN3CCC(NCc4cnc5c(c4)NC(=O)CS5)CC3)c2c1`, for which the growth inhibition was 16% in test [1] and 99% (active) in test [4]. The results for the inhibition in test [2] and in test [3] were 16% and 3%, respectively. Also, the outcome in test [5], in test [6], in test [7] and in test [8] was inactive.
Take `CC(CCCCC(=O)Nc1ccc(CC(C)NCCc2cccc(Cl)c2)cc1)NCCc1cccc(Cl)c1` (stereo not given): the growth inhibition in test [1] was -1%; in test [4] it was 91% (active). Besides, the inhibition in test [2] was 28%; in test [3], -1%. Besides, the result in test [5], in test [6], in test [7] and in test [8] was inactive.
Take `CCNc1cc(C(=O)N[C@@H](Cc2ccccc2)[C@H](O)CN[C@@H]2CCc3ccccc32)cc(N2CCCCS2(=O)=O)c1`: the growth inhibition is 97% (active) in test [1] and 98% (active) in test [4]. The inhibition was -7% in test [2] and 4% in test [3]. Further, the result in test [5], in test [6], in test [7] and in test [8] was inactive.
With `Cc1nc(N)nc(N)c1CCCOc1ccc(Br)cc1`, the growth inhibition is 5% in test [1] and 97% (active) in test [4]. The inhibition in test [2] is 30%; in test [3] it was 1%. Besides, the outcome in test [5], in test [6], in test [7] and in test [8] was inactive.
For the compound `O=C(Nc1ccccc1)N(Cc1cccc(-c2ccc(CNC3CCCC3)cc2)c1)C1CCN(Cc2ccccc2)CC1`, the growth inhibition in test [1] was 96% (active); in test [4], 101% (active). Further, the inhibition was 100% (active) in test [2] and 8% in test [3]. The result in test [5], in test [6], in test [7] and in test [8] was inactive.
For the compound `Cc1noc(C)c1-c1ccc2c(Nc3ccccc3C(C)(C)C)c(C(=O)NC3CCCC3)cnc2c1`, the growth inhibition is 79% (active) in test [1] and 93% (active) in test [4]. Moreover, the inhibition in test [2] is 27%; in test [3], -3%. The outcome in test [5], in test [6], in test [7] and in test [8] was inactive.
On to `Cc1noc(-c2ccc3c(c2)CCN(CCC2CCC(NC(=O)c4cc5ccccc5[nH]4)CC2)CC3)n1` (stereo not given), for which the growth inhibition was 41% in test [1] and 99% (active) in test [4]. Besides, the inhibition was 21% in test [2] and -7% in test [3]. Also, the result in test [5], in test [6], in test [7] and in test [8] was inactive.
Consider `COc1cccc(CNC[C@@H](O)[C@H](Cc2ccccc2)NC(=O)c2cc(N3CCCC3=O)c3[nH]cc(C(C)C)c3c2)c1`, for which the growth inhibition in test [1] was 98% (active); in test [4], 96% (active). For the same compound, the inhibition in test [2] was 5%; in test [3], 3%. The outcome in test [5], in test [6], in test [7] and in test [8] was inactive.
For the compound `CC[C@H]1CN(Cc2ccccc2Br)CC[C@H]1CCCc1ccnc2ccc(O)cc12`, the growth inhibition in test [1] was 2%; in test [4], 86% (active). Also, the figures for the inhibition in test [2] and in test [3] were 12% and -4%, respectively. Also, the result in test [5], in test [6], in test [7] and in test [8] was inactive.
`COCCNCc1ccc(-c2cccc(CNC3CCN(Cc4ccccc4)CC3)c2)cc1`: the growth inhibition in test [1] is 101% (active); in test [4], 100% (active). The inhibition in test [2] was 30%; in test [3] it was 0%. Also, the result in test [5], in test [6], in test [7] and in test [8] was inactive.
Take `Cn1nc(-c2cccc(CNC3CCc4ccccc43)c2)c2cnc(NC3CCCC3)nc21` (stereo not given): the values for the growth inhibition in test [1] and in test [4] were 23% and 100% (active), respectively. Besides, the inhibition is 14% in test [2] and -1% in test [3]. Moreover, the result in test [5], in test [6], in test [7] and in test [8] was inactive.
`Cc1nn(C2CCS(=O)(=O)C2)c(C)c1C1Nc2ccccc2C(=O)N1Cc1ccc2c(c1)OCO2` (stereo not given): the results for the growth inhibition in test [1] and in test [4] were 93% (active) and 98% (active), respectively. The inhibition in test [2] is 7%; in test [3], 2%. Besides, the outcome in test [5], in test [6], in test [7] and in test [8] was inactive.

These data come from PubChem BioAssay.
